Our source for the outcome and AC50 values is PubChem BioAssay (EPA / NIEHS).

Records with an inconclusive call do not appear. Active and inactive are the calls of the source. The calls were made as follows, unless noted: active = hit-call score of the fitted dose curve at least 0.9, where 1 is the maximum; inconclusive = response in the unintended direction; inactive = score below 0.9.

In test [1] the target is PGR (gene 5241) (UniProt P06401). Nature of the test: TOX21_PR_BLA_Followup_Agonist_ratio: Tox21 HEK293 Progesterone Receptor (PR) Agonism Beta-lactamase Follow-Up Assay, Ratio (AID 2283933). The procedure, abridged:
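HEK293T PR-UAS-bla, 2% CS-FBS; 6 hr preincubation, cpd/DMSO pinned, 16 hr 37C/5% CO2; LiveBLAzer B/G 2 hr RT; FRET ch2/ch1 ratio, agonist direction vs DMSO. Viability by CellTiter-Glo in same wells.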

For test [2] the target is unchanged. Nature of the test: TOX21_PR_BLA_Followup_Antagonist_ratio: Tox21 HEK293 Progesterone Receptor (PR) Antagonism Beta-lactamase Follow-Up Assay, Ratio (AID 2283934). The procedure, abridged: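 HEK293T PR-UAS-bla, 2% CS-FBS; 6 hr plating, then cpd + R5020 (1 nM final), 16 hr 37C/5% CO2. B/G FRET substrate 2 h RT. Ratio ch2/ch1 vs DMSO; CellTiter-Glo viability multiplexed, autofluorescence checked.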

A short description of test [3]: TOX21_PR_BLA_Followup_Antagonist_viability: Viability Assessment in the Tox21 HEK293 Progesterone Receptor (PR) Antagonism Beta-lactamase Follow-Up Assay (AID 2283936).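 Also: hits lower the luminescence signal meaning cytotoxicity.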 In outline: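 PR-UAS-bla HEK293T cells (3,000/well, 2% charcoal-stripped FBS) given compound plus R5020 agonist, 16 h at 37C. CellTiter-Glo added after bla read, 30 min at room temperature; luminescence loss indicates cytotoxicity.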

In test [4] the target is PGR (gene 5241) (UniProt P06401). Nature of the test: TOX21_PR_LUC_Followup_Agonist: Tox21 HEK293 Progesterone Receptor (PR) Agonism Luciferase Follow-Up Assay (AID 2283937; active = hit-call score of the fitted dose curve at least 0.9, where 1 is the maximum; inactive = score below 0.9). The procedure, abridged:
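Cells: HEK293-PR-A-luc, 3,000/well, 10% charcoal-stripped FBS assay medium. Compound added after 5 h; 16 h, 37C, 0% CO2. ONE-Glo luciferase, luminescence. Positive fit vs DMSO.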

Test [5] shares this target. Nature of the test: TOX21_PR_LUC_Followup_Antagonist: Tox21 HEK293 Progesterone Receptor (PR) Antagonism Luciferase Follow-Up Assay (AID 2283938).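 Also: curve fitted upward as signal gain over DMSO baseline despite antagonist label.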 The procedure, abridged: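 Cells are grown 5 days in charcoal-stripped-FBS assay medium, plated, left 5 h, then dosed with compound and incubated 16 h. ONE-Glo reagent is added and luminescence read after 30 min.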
Test [6] can be described thus: TOX21_PR_LUC_Followup_Antagonist_viability: Viability Assessment in the Tox21 HEK293 Progesterone Receptor (PR) Antagonism Luciferase Follow-Up Assay (AID 2283940). In outline: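 Multiplexed viability counter-screen: after 5 days in charcoal-stripped-FBS medium, HEK293-PR-A-luc cells are plated, pinned with DMSO-dissolved compounds for 16 h at 37C, and ATP content is quantified luminescently via CellTiter-Glo.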

Test [7] is described as follows: CPHEA_Stoker_NIS_Cytotoxicity: Cytotoxicity Assessment for CPHEA's Radioactive Iodide Uptake (RAIU) Assay for Sodium/Iodide Symporter (NIS) Inhibition, Stoker and Laws Labs (AID 2283897). In outline: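 ATP luminescence (Cell Titer Glo) measured viability, with loss of signal normalized to DMSO controls. Cells: hNIS-HEK293T-EPA, seeded 40 hours prior. Dosing: 0.001–100uM, 2 hours, room temperature, uptake buffer pH 7.4.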

A short description of test [8]: TOX21_PR_BLA_Followup_Agonist_viability: Viability Assessment in the Tox21 HEK293 Progesterone Receptor (PR) Agonism Beta-lactamase Follow-Up Assay (AID 2283935).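 Also: cells exposed to compound for 16 hr at 37 °C; signal loss means lower viability so actives are cytotoxic.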 The procedure, abridged: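 HEK293T PR-UAS-bla, 3,000 cells/well, 2% CS-FBS; 6 hr pre-incubation; cpd in DMSO, 16 hr 37C; LiveBLAzer 2 hr RT, then CellTiter-Glo 30 min RT, luminescence. Decrease = lost viability.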

For test [9], the target named is Thyroid hormone receptor alpha (Rattus norvegicus) + Thyroid hormone receptor beta (Rattus norvegicus) (UniProt P18113+P63059). Nature of the test: TOX21_TR_LUC_GH3_Agonist_Followup: Tox21 GH3 Thyroid Hormone Receptor Agonism Luciferase Follow-Up Assay (AID 2283939). In outline: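 Rat GH3 cells (1,500/well) in serum-free assay medium, treated with 15-point series, 92 uM to 5 nM final, for 24 h at 37C. Luciferase via ONE-Glo luminescence; gain of signal fitted against DMSO, T3 positive control.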

A short description of test [10]: CEETOX_H295R_11DCORT_noMTC: CeeTox H295R High-throughput Steroidogenesis Assay for 11-Deoxycortisol (11DCORT), maximum tolerated concentration (MTC) filtered results only (AID 2283911; active = hit-call score of the fitted dose curve at least 0.9, where 1 is the maximum; inactive = score below 0.9). The note with it: actives raise or lower the signal. In outline:
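Steroidogenesis was stimulated in H295R cells with 10 uM forskolin for 48 h before a 48 h chemical exposure. Secreted 11-deoxycortisol was measured by tandem mass spectrometry and fitted bidirectionally against DMSO controls.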

Test [11] is described as follows: CEETOX_H295R_OHPREG_noMTC: CeeTox H295R High-throughput Steroidogenesis Assay for OH-Pregnenolone (OHPREG), maximum tolerated concentration (MTC) filtered results only (AID 2283912; active = hit-call score of the fitted dose curve at least 0.9, where 1 is the maximum; inactive = score below 0.9). The note with it: actives raise or lower the signal. The procedure, abridged:
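H295R human adrenal cells, forskolin-prestimulated (10 uM, 48 h), then exposed to test chemical in 0.1% DMSO for 48 h. 17alpha-hydroxypregnenolone in medium measured by HPLC-MS/MS after MTBE extraction; bidirectional fit versus DMSO, concentrations not MTC-filtered.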

Test [12] in a line: CEETOX_H295R_OHPROG_noMTC: CeeTox H295R High-throughput Steroidogenesis Assay for OH-Progesterone (OHPROG), maximum tolerated concentration (MTC) filtered results only (AID 2283914; active = hit-call score of the fitted dose curve at least 0.9, where 1 is the maximum; inactive = score below 0.9). The note with it: actives raise or lower the signal. The procedure, abridged: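 H295R human adrenal cells prestimulated 48 h with 10 uM forskolin, then exposed 48 h to test chemical (0.1% DMSO final). Medium 17alpha-hydroxyprogesterone extracted with MTBE, quantified by HPLC-MS/MS; bidirectional fit versus DMSO, concentrations not MTC-filtered.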

A short description of test [13]: CEETOX_H295R_CORTISOL_noMTC: CeeTox H295R High-throughput Steroidogenesis Assay for Cortisol, maximum tolerated concentration (MTC) filtered results only (AID 2283916; active = hit-call score of the fitted dose curve at least 0.9, where 1 is the maximum; inactive = score below 0.9). The note with it: actives raise or lower the signal. The procedure, abridged:
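H295R adrenal cells were pre-stimulated 48 h with 10 uM forskolin, then exposed 48 h to test chemical in 0.1% DMSO. Medium cortisol was measured by MTBE extraction and HPLC-MS/MS; bidirectional fit versus DMSO, concentrations not MTC-filtered.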

A short description of test [14]: CEETOX_H295R_CORTIC_noMTC: CeeTox H295R High-throughput Steroidogenesis Assay for Corticosterone (CORTIC), maximum tolerated concentration (MTC) filtered results only (AID 2283917; active = hit-call score of the fitted dose curve at least 0.9, where 1 is the maximum; inactive = score below 0.9). As to conditions: actives raise or lower the signal. In outline:
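H295R, 10 uM forskolin prestim 48 h → test chem (0.1% DMSO final) 48 h → media MTBE extraction → HPLC-MS/MS corticosterone. Bidirectional fit vs DMSO baseline; no MTT-based MTC filtering.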

Test [15] can be described thus: CEETOX_H295R_DOC_noMTC: CeeTox H295R High-throughput Steroidogenesis Assay for DOC, maximum tolerated concentration (MTC) filtered results only (AID 2283918; active = hit-call score of the fitted dose curve at least 0.9, where 1 is the maximum; inactive = score below 0.9). As to conditions: actives raise or lower the signal. The procedure, abridged: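 H295R cells prestimulated 48 h with 10 uM forskolin, then exposed 48 h to test chemical (0.1% DMSO final). Medium 11-deoxycorticosterone extracted with MTBE, quantified by HPLC-MS/MS; bidirectional fit versus DMSO, concentrations not MTC-filtered.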

Test [16] in a line: CEETOX_H295R_PROG_noMTC: CeeTox H295R High-throughput Steroidogenesis Assay for Progesterone (PROG), maximum tolerated concentration (MTC) filtered results only (AID 2283920; active = hit-call score of the fitted dose curve at least 0.9, where 1 is the maximum; inactive = score below 0.9). The note with it: actives raise or lower the signal. In outline:
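H295R human adrenal cells were prestimulated 48 h with 10 uM forskolin, then exposed 48 h to test chemical (0.1% DMSO final). Progesterone in medium was quantified by HPLC-MS/MS; bidirectional fitting versus DMSO, concentrations not MTC-filtered.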

The nature of test [17]: CEETOX_H295R_ANDR_noMTC: CeeTox H295R High-throughput Steroidogenesis Assay for Androstenedione (ANDR), maximum tolerated concentration (MTC) filtered results only (AID 2283915; active = hit-call score of the fitted dose curve at least 0.9, where 1 is the maximum; inactive = score below 0.9). The note with it: actives raise or lower the signal. In outline:
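H295R cells, passage 10 or below, prestimulated 48 h with 10 uM forskolin, then exposed 48 h to chemical in 0.1% DMSO. Medium androstenedione extracted with MTBE, quantified by HPLC-MS/MS; concentrations not MTC-filtered; bidirectional fit versus DMSO.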

A short description of test [18]: CEETOX_H295R_ESTRADIOL_noMTC: CeeTox H295R High-throughput Steroidogenesis Assay for Estradiol, maximum tolerated concentration (MTC) filtered results only (AID 2283919; active = hit-call score of the fitted dose curve at least 0.9, where 1 is the maximum; inactive = score below 0.9). The note with it: actives raise or lower the signal. In outline:
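H295R human adrenal cells pre-stimulated 48 h with 10 uM forskolin, then exposed 48 h to chemical (0.1% DMSO final). Estradiol in medium measured by HPLC-MS/MS after MTBE extraction and dansyl derivatization; bidirectional fit versus DMSO, concentrations not MTT-filtered.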

A short description of test [19]: CEETOX_H295R_ESTRONE_noMTC: CeeTox H295R High-throughput Steroidogenesis Assay for Estrone, maximum tolerated concentration (MTC) filtered results only (AID 2283921; active = hit-call score of the fitted dose curve at least 0.9, where 1 is the maximum; inactive = score below 0.9). The note with it: actives raise or lower the signal. The procedure, abridged: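 H295R cells prestimulated 48 h with 10 uM forskolin, then exposed 48 h to chemical in 0.1% DMSO; medium estrone measured by HPLC-MS/MS after MTBE extraction and dansyl derivatization, fitted bidirectionally versus DMSO without MTT-based MTC filtering.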

Test [20] can be described thus: CEETOX_H295R_TESTO_noMTC: CeeTox H295R High-throughput Steroidogenesis Assay for Testosterone (TESTO), maximum tolerated concentration (MTC) filtered results only (AID 2283924; active = hit-call score of the fitted dose curve at least 0.9, where 1 is the maximum; inactive = score below 0.9). As to conditions: actives raise or lower the signal. In outline:
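H295R cells prestimulated 48 h with 10 uM forskolin, then exposed 48 h to chemicals in 0.1% DMSO final. Testosterone in medium quantified by MTBE extraction and HPLC-MS/MS; bidirectional fit versus DMSO, concentrations […] filtered by MTT-based maximum tolerated concentration.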

Chain of PGR (gene 5241) (P06401 whole entry, looked up): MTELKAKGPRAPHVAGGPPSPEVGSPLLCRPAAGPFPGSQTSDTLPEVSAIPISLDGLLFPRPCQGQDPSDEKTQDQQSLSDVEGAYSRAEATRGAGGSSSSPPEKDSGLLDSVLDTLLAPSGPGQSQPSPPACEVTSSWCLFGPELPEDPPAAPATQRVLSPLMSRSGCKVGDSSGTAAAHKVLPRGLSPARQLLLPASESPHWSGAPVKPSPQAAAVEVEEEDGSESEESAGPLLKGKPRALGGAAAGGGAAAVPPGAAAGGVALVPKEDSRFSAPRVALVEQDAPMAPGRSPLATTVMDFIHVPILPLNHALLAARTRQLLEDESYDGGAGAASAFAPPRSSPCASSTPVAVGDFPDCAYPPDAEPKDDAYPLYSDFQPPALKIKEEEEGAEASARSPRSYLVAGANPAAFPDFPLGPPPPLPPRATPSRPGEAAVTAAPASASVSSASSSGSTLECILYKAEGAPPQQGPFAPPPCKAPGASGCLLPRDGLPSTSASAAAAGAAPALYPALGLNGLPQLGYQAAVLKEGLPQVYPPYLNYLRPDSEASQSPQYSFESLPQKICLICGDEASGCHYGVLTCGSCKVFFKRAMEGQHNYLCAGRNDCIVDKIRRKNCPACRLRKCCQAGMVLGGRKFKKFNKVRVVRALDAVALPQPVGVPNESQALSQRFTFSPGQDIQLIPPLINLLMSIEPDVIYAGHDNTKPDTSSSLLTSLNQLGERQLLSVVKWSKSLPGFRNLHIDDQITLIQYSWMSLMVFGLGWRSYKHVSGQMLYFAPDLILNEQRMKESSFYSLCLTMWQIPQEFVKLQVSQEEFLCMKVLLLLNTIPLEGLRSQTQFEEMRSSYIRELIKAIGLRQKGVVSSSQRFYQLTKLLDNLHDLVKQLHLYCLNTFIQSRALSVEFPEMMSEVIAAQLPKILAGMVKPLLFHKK
Chain of Thyroid hormone receptor alpha (Rattus norvegicus) + Thyroid hormone receptor beta (Rattus norvegicus) (P63059 whole entry, looked up): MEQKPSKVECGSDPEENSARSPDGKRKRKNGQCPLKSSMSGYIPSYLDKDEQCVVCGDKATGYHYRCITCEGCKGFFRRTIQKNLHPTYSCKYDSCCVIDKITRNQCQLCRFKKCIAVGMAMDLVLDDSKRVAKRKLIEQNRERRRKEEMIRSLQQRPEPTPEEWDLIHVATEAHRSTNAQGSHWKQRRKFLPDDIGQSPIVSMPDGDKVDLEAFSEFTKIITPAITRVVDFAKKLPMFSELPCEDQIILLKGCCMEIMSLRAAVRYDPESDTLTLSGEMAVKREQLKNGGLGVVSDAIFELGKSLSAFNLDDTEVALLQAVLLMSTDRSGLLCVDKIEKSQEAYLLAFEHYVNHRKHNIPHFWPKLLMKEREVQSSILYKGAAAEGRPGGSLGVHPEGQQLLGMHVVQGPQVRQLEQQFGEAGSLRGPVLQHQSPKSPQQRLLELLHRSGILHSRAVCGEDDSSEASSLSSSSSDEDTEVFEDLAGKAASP
Chain of Thyroid hormone receptor alpha (Rattus norvegicus) + Thyroid hormone receptor beta (Rattus norvegicus) (P18113 whole entry, looked up): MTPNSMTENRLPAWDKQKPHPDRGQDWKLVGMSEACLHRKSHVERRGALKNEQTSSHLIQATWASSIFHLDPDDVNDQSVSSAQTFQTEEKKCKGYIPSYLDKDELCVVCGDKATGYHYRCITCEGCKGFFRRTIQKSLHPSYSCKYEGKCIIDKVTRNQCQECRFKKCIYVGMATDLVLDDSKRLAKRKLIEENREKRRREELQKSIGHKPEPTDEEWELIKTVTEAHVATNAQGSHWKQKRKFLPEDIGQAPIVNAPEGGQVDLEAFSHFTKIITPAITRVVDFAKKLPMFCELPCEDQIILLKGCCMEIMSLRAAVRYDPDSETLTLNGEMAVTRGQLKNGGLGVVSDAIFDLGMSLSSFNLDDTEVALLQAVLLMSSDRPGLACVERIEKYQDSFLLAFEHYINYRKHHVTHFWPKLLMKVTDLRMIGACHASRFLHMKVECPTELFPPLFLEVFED

The AC50 is the concentration giving half of the maximal activity seen. For the molecule `N#Cc1ccc(N(CC(N)=O)CC(F)(F)F)cc1C(F)(F)F`, the result in test [1], in test [3], in test [4] and in test [6] was inactive. The AC50 in [2] and in test [5] was 46.1 µM (active) throughout.

Consider `Cc1cccc(C)c1N`, for which the result in test [7] was inactive.

Turning to `ClC(Cl)=C(c1ccc(Cl)cc1)c1ccc(Cl)cc1`, the outcome in test [7], in [8], in test [3] and in test [6] was inactive. Moreover, the figures for the AC50 in test [2] and in test [5] were 24.9 µM (active) and 21.6 µM (active), respectively.

Turning to `CCSC(=O)N(CC)C1CCCCC1`, the outcome in test [7] was inactive.

With `C[C@]12CCC(=O)C=C1CC[C@@H]1[C@@H]2CC[C@]2(C)C(=O)CC[C@@H]12`, the AC50 in test [2] was 9.75 µM (active). Moreover, the call in [8], in test [3], in test [5] and in [6] was inactive.

In the case of `Cc1cc(O)ccc1Cl`, in test [9], the outcome was inactive.

In the case of `CCOP(=S)(OCC)SCSC(C)(C)C`, the outcome in test [7] was inactive.

In the case of `C[C@]12CCC(=O)C=C1CC[C@@H]1[C@@H]2CC[C@@]2(C)[C@H]1CC[C@]2(C)O`, the result in test [2], in test [8], in [3] and in test [5] was inactive.

In the case of `O=C(O)C(F)(F)C(F)(F)C(F)(F)C(F)(F)C(F)(F)C(F)(F)C(F)(F)C(F)(F)C(F)(F)F`, the outcome in [7], in test [10], in [11], in [12], in [13] and in test [14] was inactive. The call in test [15] and in test [16] was inactive.

As for `CCOC(=O)C(O)(c1ccc(Cl)cc1)c1ccc(Cl)cc1`, the outcome in test [7] was inactive.

For the molecule `CCCCCCCCOC(=O)c1ccccc1C(=O)OCCCCCCCC`, the result in test [11], in [12], in test [17], in test [18], in test [16] and in test [19] was inactive. Further, the result in test [20] was inactive.

Consider `Clc1ccc(C(c2ccccc2Cl)C(Cl)(Cl)Cl)cc1` (configuration not stated), for which the AC50 in test [2] was 12.7 µM (active); in [8], 46.1 µM (active); in test [5], 15.6 µM (active). Moreover, the call in test [6] was inactive.

On to `CC(C)(c1ccccc1)c1ccc(O)cc1`, for which the outcome in test [7], in test [8], in test [3] and in [6] was inactive. Besides, the AC50 is 32.7 µM (active) in test [2] and 35.3 µM (active) in test [5].

Consider `O=C(O)C(F)(F)C(F)(F)C(F)(F)C(F)(F)C(F)(F)C(F)(F)C(F)(F)C(F)(F)F`, for which, in test [7], the outcome was inactive.

Take `O=S(=O)(O)C(F)(F)C(F)(F)C(F)(F)C(F)(F)F`: the outcome in test [7] was inactive.

As for `NS(=O)(=O)C(F)(F)C(F)(F)C(F)(F)C(F)(F)C(F)(F)C(F)(F)C(F)(F)C(F)(F)F`, the result in test [7] was inactive.

Turning to `Cc1ccccc1CO[C@@H]1C[C@@]2(C(C)C)CC[C@]1(C)O2`, in test [7], the outcome was inactive.

In the case of `CCCCCCCCCC[N+](C)(C)CCCCCCCCCC`, the outcome in test [7] was inactive.

On to `O=S(=O)(O)C(F)(F)C(F)(F)C(F)(F)C(F)(F)C(F)(F)C(F)(F)F`, for which the result in [7] was inactive.
